Most compounds without a hit are left out; they make up all but 2.4% or so of the library.
D2 PAM-1 = Beta-Arrestin HTS for Positive Allosteric Modulators of the Human D2 Dopamine Receptor: Potentiators. D(2) dopamine receptor (Homo sapiens), P14416. DiscoveRx D2 beta-arrestin cells, luminescence, 90 min; 100% = 57 uM dopamine signal. potentiation, % (test concentration not listed). hit rate 0.23% among 360,000. AID 624464, 2012; in the data active = potentiation above about 50%; inconclusive = mostly about 30% to 49%
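PathHunter beta-arrestin assay in DiscoveRx D2 cells. Compounds were added with an EC20 of dopamine (50 nM final) for 90 min at 37 deg C. Luminescence was read 1 h after detection reagent, with 57 uM dopamine as the EC100 control.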
D2 ag-1 = Beta-Arrestin HTS for Positive Allosteric Modulators of the Human D2 Dopamine Receptor: Agonists; D(2) dopamine receptor (Homo sapiens), P14416; DiscoveRx PathHunter D2 beta-arrestin, luminescence, 90 min; 100% = 57 uM dopamine signal; activation, % (no concentration beside the values); hit rate 0.084% among 360,000; in the data active = activation above about 40%; inconclusive = between about 15% and that limit
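Agonist mode: compounds alone added to overnight-plated D2 PathHunter cells for 90 min at 37 C, with 57 uM final dopamine (EC100) defining full response. Beta-arrestin recruitment detected by chemiluminescent reagent, read after 1 h at ambient temperature.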
D2 ag-2 = HTS Assay for Allosteric Agonists of the Human D2 Dopamine Receptor: Primary Screen for Agonists. D(2) dopamine receptor (Homo sapiens), P14416. HEK293 T-REx D2 cells, calcium flux agonist mode. activation, % at 2 µM. hit rate 0.53% among 340,000. AID 485358, 2010;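 active = activation over 3 SD above normal in the single-dose calcium agonist read, cut at about 30% in these data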
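HEK293 Trex D2 cells, tetracycline-induced, o/n 30 C 5% CO2; no-wash Ca dye, RT 30–90 min; 10-cycle baseline, 23 nl cpd added, kinetic Ca read 180 s; agonist hits = positive Ca response.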
D2 antag = HTS Assay for Allosteric Antagonists of the Human D2 Dopamine Receptor: Primary Screen for Antagonists; D(2) dopamine receptor (Homo sapiens), P14416; HEK293 TREx D2 cells, calcium flux, dopamine EC80; inhibition, % at 10 µM; hit rate 2% among 340,000; AID 485344, 2010; in the data active = inhibition above about 30%; inactive = below that, where a call was filed
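Dopamine at EC80 is the agonist stimulus; test compounds precede it by 180 s. Calcium flux read kinetically in a force-coupled, inducible HEK293 T-REx D2 cell line.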
D2 PAM-2 = HTS Assay for Positive Allosteric Modulators of the Human D2 Dopamine Receptor: Primary Screen for Potentiators. D(2) dopamine receptor (Homo sapiens), P14416. HEK293 T-REx D2, calcium flux, EC20 dopamine potentiation. potentiation, % at 10 µM. AID 485347, 2010. hit rate 0.34% among 340,000;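 active = potentiation over 3 SD above the plate norm, cut at about 30% in these data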
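Potentiation of an EC20 dopamine calcium response is measured in a force-coupled, tetracycline-inducible Hek293 Trex D2 line. Compound-only kinetic reads over 180 s flag agonists before dopamine addition.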
D3 ag = qHTS of D3 Dopamine Receptor Agonist: D3 Dopamine Receptor B-arrestin Agonist Confirmatory Assay | shares compounds with D2 ag-2 | DiscoveRx D3 beta-arrestin cells, luminescence, 90 min | Potency, µM (top dose mostly 76.9 µM), hits mostly activators | hit rate 4% among 2,300 | AID 720506, 2013; also: nearly all actives have a fitted effect of over 70% in size
Target sequence (P35462 whole entry, looked up): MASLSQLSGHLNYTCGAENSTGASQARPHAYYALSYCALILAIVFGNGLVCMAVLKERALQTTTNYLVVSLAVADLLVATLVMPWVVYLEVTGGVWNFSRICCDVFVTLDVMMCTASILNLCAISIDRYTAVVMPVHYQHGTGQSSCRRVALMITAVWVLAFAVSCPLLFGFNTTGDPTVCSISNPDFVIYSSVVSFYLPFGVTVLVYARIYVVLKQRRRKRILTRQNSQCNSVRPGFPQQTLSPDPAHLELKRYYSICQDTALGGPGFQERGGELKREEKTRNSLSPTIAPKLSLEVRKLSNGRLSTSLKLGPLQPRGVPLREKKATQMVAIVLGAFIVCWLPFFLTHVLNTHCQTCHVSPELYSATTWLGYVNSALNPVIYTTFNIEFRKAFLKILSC
D2 ag-3 = qHTS of D3 Dopamine Receptor Agonist: D2 Dopamine Receptor B-arrestin Agonist Counterscreen. shares compounds with D2 ag-2. DiscoveRx PathHunter D2 beta-arrestin, luminescence, 90 min; response scale: percent relative to full dopamine signal. Potency, µM (series often up to 76.9 µM), actives largely listed as activators. hit rate 5.9% among 2,300. AID 720507, 2013; also: nearly all actives have a fitted effect of over 70% in size
Large screens that a line does not name were inactive (follow-up assays come after a bar, where shown); ! = repeats disagree. Unless noted, calls follow the shape of the dose curve; as a rule, active = well fitted activation curve with a large enough effect; inconclusive = small, poorly fitted or top-dose-only effect; inactive = flat fitted curve, though single readings scatter.

COc1ccc(NS(=O)(=O)c2ccc(C)c(C(=O)N3CCC3)c2)cc1	D2 ag-2 72.7, D2 antag 48.9 | D3 ag inactive | D2 ag-3 inactive
COc1cccc(CN2CCN(Cc3cc4ccccc4[nH]3)CC2CCO)c1 (stereo not drawn)	D2 ag-2 31 | D3 ag inactive | D2 ag-3 inactive
CC(C)NC(=O)COc1coc(CN2CCN(Cc3ccccc3)CC2)cc1=O	none
CN(C)c1ccc(/C=C/c2ccc3ccccc3n2)cc1	none
COc1ccc2c(c1)c1c(c(=O)n(-c3ccc(F)c(Cl)c3)c(=O)n1Cc1ccccc1C)n2C	none (no result: D2 PAM-1, D2 ag-1, D2 antag)
COc1ccccc1OCc1ccc(C(=O)N2CCN(C(=O)c3ccco3)CC2)cc1	D2 antag 35
CC(Sc1nnc(-c2ccccc2F)n1C1CC1)C(=O)N1CCCC1 (stereo not drawn)	none
CCc1ccc2[nH]c(=O)c(C(c3nnnn3Cc3ccc(OC)cc3)N3CCOCC3)cc2c1 (stereo not drawn)	none
O=c1cc(CN2CCN(c3ccc(O)cc3)CC2)nc2scc(-c3ccccc3)n12	none | D3 ag 35µM | D2 ag-3 inactive
NC(=O)c1nsc(C(=O)N(c2ccccc2)C(C(=O)NCc2ccc(F)cc2)c2ccc(O)cc2)c1N (stereo not drawn)	D2 antag 57 | D3 ag inactive | D2 ag-3 inactive
CCC(=NCCc1ccccc1)C1=C(O)CCC1=O	D2 ag-2 49 | D3 ag inactive | D2 ag-3 inactive
COc1ccc(S(=O)(=O)N(C)C)cc1NC(=O)CCCSc1ccccc1	D2 antag 48 (no result: D2 PAM-2)
CCOC(=O)c1cc(-c2ccc(OC)cc2)n(CCC(=O)NCc2ccccc2OC)c1C	none (no result: D2 PAM-1, D2 ag-1, D2 antag)
COc1ccc(CC2(CO)CCN(Cc3cccc4nccnc34)CC2)cc1	none
Cc1ccc(SCCNC(=S)Nc2ccc(C)cc2C)cc1	none | D3 ag inactive | D2 ag-3 inactive
CCCCn1c(N)c(N(CCOC)C(=O)Cn2c(=O)cnc3ccccc32)c(=O)[nH]c1=O	none | D3 ag inactive | D2 ag-3 inactive
COc1ccccc1C(=O)Nc1ccnn1C1CCN(CCCc2ccccc2)CC1	D2 antag 32.8 | D3 ag inactive | D2 ag-3 inactive
CCCN(CCC)CCNC(=O)c1cc2c(-c3ccc(Cl)cc3)nn(C)c2s1	D2 ag-1 inconclusive, D2 ag-2 45, D2 antag 37 | D3 ag inactive | D2 ag-3 inconclusive
Cc1ccc(Cn2c(=O)n(-c3cc(C)cc(C)c3)c(=O)c3oc4ccccc4c32)cc1	none (no result: D2 PAM-1, D2 ag-1, D2 antag)
O=S1(=O)C=CC(Sc2nc3ccccc3[nH]2)C1 (stereo not drawn)	none
CC(OC(=O)Cn1cnc2ccccc2c1=O)C(=O)NCc1ccccc1 (stereo not drawn)	D2 ag-2 49.3 | D3 ag inactive | D2 ag-3 inactive
Cc1sc2nc(CSCC(=O)Nc3ccc(Cl)cc3F)[nH]c(=O)c2c1C	none | D3 ag inactive | D2 ag-3 inactive
O=[N+]([O-])c1ccc(CN2CCN(c3ncccn3)CC2)cc1	D2 PAM-1 inconclusive, D2 ag-1 49, D2 ag-2 83, D2 antag 85 | D3 ag inconclusive | D2 ag-3 18µM
CCCCN(C)CCNC(=O)c1ccc2c(c1)NC(=O)C(N1CCCCC1)S2 (stereo not drawn)	D2 ag-2 50, D2 antag 73 | D3 ag inconclusive | D2 ag-3 inactive
COc1ccc(C(=O)Cn2c(=O)n3nc(CCn4nc(C)cc4C)nc3c3cc(OC)c(OC)cc32)cc1	none (no result: D2 PAM-1, D2 ag-1, D2 antag)
CN(C)c1ccc(NC(=O)C(=O)NCCOc2ccccc2)cc1	D2 ag-2 34 | D3 ag inconclusive | D2 ag-3 inactive
COc1ccc(CC(=O)Nc2ccc(-c3nc4ccccc4s3)c(C)c2)cc1OC	none (no result: D2 PAM-1, D2 ag-1, D2 antag)
COc1ccc(NC(=O)c2cn3c4c(ccc(Cl)c4c2=O)OC(C)C3)cc1OC (stereo not drawn)	none (no result: D2 PAM-1, D2 ag-1, D2 antag)
CCCn1cc(SCC(=O)NC2CCCC2)c2ccccc21	none | D3 ag inactive | D2 ag-3 inactive
Cc1ccc(C(=O)NC(=S)N2CCN(c3ccc([N+](=O)[O-])cc3)CC2)cc1	none
O=C(NCc1ccccc1)C1CCN(S(=O)(=O)c2ccc3c(c2)CCCN3C(=O)C2CCC2)CC1	none (no result: D2 PAM-1, D2 ag-1, D2 antag)
COc1ccc(CCNC(=O)c2ccc(Cn3c(=O)c4cccn4c4cccnc43)cc2)cc1OC	none (no result: D2 PAM-1, D2 ag-1, D2 antag)
CCCCN(C)C(=O)c1nc2ccccn2c1CN1CCN(c2cnccn2)CC1	none
CC(OC(=O)/C=C/c1cccs1)C(=O)NC1CCCCC1C (stereo not drawn)	none
Cc1nc2nc(C)c(CCC(=O)NCCCN3CCN(c4cccc(Cl)c4)CC3)c(C)n2n1	D2 ag-1 inconclusive, D2 ag-2 75, D2 antag 73 | D3 ag inactive | D2 ag-3 inconclusive
COc1ccc(C2C(=O)N(C3CCCCCC3)CC(=O)N2Cc2ccc(C)cc2)cc1 (stereo not drawn)	none (no result: D2 PAM-1, D2 ag-1, D2 antag)
CCCn1c2ccccc2c2cnn(CC(=O)OC)c(=O)c21	D2 ag-2 41 | D3 ag inactive | D2 ag-3 inactive
Cc1cccc(Cn2c(=O)oc3ccc(C)cc32)c1	D2 antag 31 | D3 ag inactive | D2 ag-3 inactive
Cc1ccc(S(=O)(=O)CCC(=O)Nc2cccc(S(=O)(=O)N3CCCCCC3)c2)cc1	none | D3 ag inactive | D2 ag-3 inactive
COc1ccc(Br)cc1CNC(=O)CN1C(=O)c2cccnc2Oc2ccc(C)cc21	none (no result: D2 PAM-1, D2 ag-1, D2 antag)
CCCNC(=O)C1CCN(c2cc(C)nc3c(-c4ccc(OC)c(OC)c4)c(C)nn23)CC1	none (no result: D2 PAM-1, D2 ag-1, D2 antag)
O=C(CN1CCN(S(=O)(=O)c2ccc(Br)cc2)CC1)Nc1ccc(F)cc1F	none
COC(=O)c1ccccc1NC(=O)Cn1c(=O)n(-c2ccc(C)cc2)c(=O)c2ccccc21	none (no result: D2 PAM-1, D2 ag-1, D2 antag)
CCC(=O)Nc1ccc(C)cc1-c1nc2ccccc2n(C(C)C(=O)Nc2ccccc2CC)c1=O (stereo not drawn)	none (no result: D2 PAM-1, D2 ag-1, D2 antag)
